Results on 20 compounds are retold here after PubChem BioAssay (NCI).

Compounds without any hit were thinned out: in the full panel of roughly 79,000, 15% have a hit. Unmarked numbers belong to inactive results. The source made the active and inactive calls. Rule as the data show it: active = growth inhibition above about 70%; inactive = the rest.

Assay [1] in a line: NCI Yeast Anticancer Drug Screen. Data for the rad50 strain (AID 155).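 Also: 0% = growth of vehicle-only cultures of the same strain.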 Particulars: S. cerevisiae rad50 strain growth inhibition; at 50.0 µM; stronger effect = higher value. In short, it runs like this: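 Inhibition values express reduced yeast growth in compound-treated cultures relative to vehicle-treated controls.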
Assay [2] is described as follows: NCI Yeast Anticancer Drug Screen. Data for the mec2-1 strain (AID 157). Particulars: S. cerevisiae mec2-1 strain, at 50.0 µM, stronger effect = higher value. In short, it runs like this: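 Each compound was tested on mec2-1 yeast, a strain altered in DNA damage repair or cell cycle control. Growth inhibition is reported relative to vehicle.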
A short description of assay [3]: NCI Yeast Anticancer Drug Screen. Data for the sgs1 mgt1 strain (AID 161).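 Also: 0% = growth of cultures given vehicle only.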 Particulars: S. cerevisiae sgs1 mgt1 strain, at 50.0 µM, stronger effect = higher value. In short, it runs like this: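 Read-out: growth inhibition vs vehicle controls. Cells: mutant yeast strain deficient in DNA damage repair.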
A short description of assay [4]: NCI Yeast Anticancer Drug Screen. Data for the cln2 rad14 strain (AID 165).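 Also: 0% = growth equal to vehicle treated cultures.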 The following applies: S. cerevisiae cln2 rad14 strain, at 50.0 µM, stronger effect = higher value. In outline: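 Test compounds were added to cln2 rad14 yeast cultures; inhibition of growth was then determined by comparison with vehicle treatment.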
The nature of assay [5]: NCI Yeast Anticancer Drug Screen. Data for the bub3 strain (AID 167). The following applies: S. cerevisiae bub3 mutant strain, at 50.0 µM, stronger effect = higher value. In short, it runs like this:
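Steps: expose the mutant yeast strain to compound; grow alongside vehicle-treated cultures; measure growth; express inhibition against the vehicle cultures.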

Assay [6] can be described thus: NCI Yeast Anticancer Drug Screen. Data for the mlh1 rad18 strain (AID 175). The following applies: S. cerevisiae mlh1 rad18 strain growth inhibition; at 50.0 µM; stronger effect = higher value. In short, it runs like this: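 Inhibition values reflect reduced growth of mutant yeast versus vehicle-treated controls following compound exposure; the mutations affect DNA damage repair.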

In the case of `CCOC(=O)c1ccc(CCCN)cc1`, the growth inhibition in assay [1] is -17.8%; in assay [2], -13.2%; in assay [3] it was 12.9%; in assay [4] it was -28.2%; in assay [5], -10%; in assay [6], 0.65%.
Regarding `CCCCCCCCCCCCN(CC(O)C(O)C(OC1OC(CO)C(O)C(O)C1O)C(O)CO)C(=O)CCCCCCCCCCC` (stereo not given), the growth inhibition in assay [1] was -2.7%; in assay [2], -19.2%; in assay [3], 17.7%; in assay [4], 0.4%; in assay [5], 4.3%; in assay [6] it was -50.5%.
`C=C[C@@]1(C)CC2CC[C@]3(C)C(C)=CC(=O)CC3[C@]2(C)CC1O` (stereo not given in full): the growth inhibition was 6.9% in assay [1]; 3.3% in assay [2]; 22.7% in assay [3]; -20.3% in assay [4]; 13% in assay [5]; 10.4% in assay [6].
Take `CCc1cc2c(cc1C(=O)CCN1CCCC1)C(C)(C)CCC2(C)C`: the growth inhibition in assay [1] was 99.5% (active); in assay [2], 99.7% (active); in assay [3] it was 98.5% (active); in assay [4] it was 99.5% (active); in assay [5] it was 99.5% (active); in assay [6], 99.8% (active).
Take `CN1CCN(CCCBr)CC1`: the growth inhibition in assay [1] was -8.85%; in assay [2], -5.3%; in assay [3], -24.9%; in assay [4], -31.8%; in assay [5], -31.9%; in assay [6] it was -4.3%.
Consider `COc1ccc2[nH]cc(CC(N)=O)c2c1`, for which the growth inhibition is -25.8% in assay [1]; -28.8% in assay [2]; -39.4% in assay [3]; 12.7% in assay [4]; -41.4% in assay [5]; -19.5% in assay [6].
On to `COC(=O)C1CCC(=O)N1CN(C(C)=O)c1cc(OC)ccc1OC` (stereo not given), for which the growth inhibition is 14.9% in assay [1]; -0.05% in assay [2]; 2.85% in assay [3]; 6.45% in assay [4]; -5.15% in assay [5]; -50.1% in assay [6].
Regarding `O=C(O)COc1ccccc1/C=C1/SC(=S)N(c2ccccc2)C1=O`, the growth inhibition was -1.4% in assay [1]; -10.8% in assay [2]; -7.25% in assay [3]; -41.5% in assay [4]; 0.55% in assay [5]; 1.1% in assay [6].
Turning to `N=c1nc2n(cc1F)C1OC(CO)C(O)C1O2` (stereo not given), the growth inhibition in assay [1] was -18.1%; in assay [2], 7.7%; in assay [3], 15.3%; in assay [4] it was -37.3%; in assay [5], -0.1%; in assay [6], -8%.
Regarding `Cc1ccc(NC(=S)NC(=O)c2ccccc2)cc1`, the growth inhibition was 10.9% in assay [1]; 4.95% in assay [2]; 8.7% in assay [3]; -55.7% in assay [4]; 3.3% in assay [5]; 24.4% in assay [6].
On to `CN1C2CCC1C1N=NN(c3cc(C(F)(F)F)cc(C(F)(F)F)c3)C1(N1CCOCC1)C2` (stereo not given), for which the growth inhibition in assay [1] was -20.9%; in assay [2], -9.6%; in assay [3] it was -27.7%; in assay [4], 0.35%; in assay [5] it was -11.9%; in assay [6], -21.8%.
In the case of `COC(=O)C1=CC2C(C1)C1CC2C(OC(C)=O)C1N(C)C` (stereo not given), the growth inhibition in assay [1] is 15.8%; in assay [2] it was 6%; in assay [3] it was -0.55%; in assay [4] it was -31.8%; in assay [5], 6.35%; in assay [6], 17.4%.
On to `Oc1ccc(Cn2c(-c3ccc(O)cc3)nc3ccccc32)cc1`, for which the growth inhibition is -6.95% in assay [1]; -5% in assay [2]; -10.1% in assay [3]; 5.05% in assay [4]; 1.4% in assay [5]; -13.3% in assay [6].
In the case of `CC(=O)Oc1ccc(CCNC(c2ccccc2)c2ccccc2)cc1OC(C)=O`, the growth inhibition in assay [1] was 44%; in assay [2], 13.2%; in assay [3], 42.5%; in assay [4] it was -7.6%; in assay [5] it was -17.4%; in assay [6], 38.3%.
Regarding `Cc1ccc2nc(CC(=O)c3ccc4ccccc4c3)c(=O)[nH]c2c1`, the growth inhibition is 6.4% in assay [1]; 9.65% in assay [2]; 9.2% in assay [3]; 13.3% in assay [4]; 3.15% in assay [5]; 22.1% in assay [6].
With `O=C(N/N=C\c1ccc([N+](=O)[O-])cc1)Nc1cccc2ccccc12`, the growth inhibition in assay [1] is -49%; in assay [2], 13.3%; in assay [3], -42.4%; in assay [4] it was -14.4%; in assay [5] it was -1%; in assay [6] it was -41.8%.
As to `CCOC(OCC)C(N)C(=O)O` (stereo not given), the growth inhibition in assay [1] was 6%; in assay [2] it was 23.7%; in assay [3] it was 1.4%; in assay [4] it was -19.3%; in assay [5] it was 10.8%; in assay [6] it was -15%.
In the case of `CC(=O)CC1CCCC1`, the growth inhibition in assay [1] is 19.4%; in assay [2], 0.6%; in assay [3], 19.9%; in assay [4], 15.9%; in assay [5] it was 5.3%; in assay [6], 17.9%.
Turning to `Oc1ccc(C=NCCN=Cc2ccc(O)cc2)cc1`, the growth inhibition in assay [1] was 9.55%; in assay [2], -17.4%; in assay [3] it was -14.8%; in assay [4], -24.2%; in assay [5], 5.1%; in assay [6], 12.1%.
On to `CC(C)(C)CC(C)(C)Nc1ccc(C(N)=O)cc1`, for which the growth inhibition in assay [1] was -2.35%; in assay [2] it was 15.2%; in assay [3], -20.9%; in assay [4], -8.2%; in assay [5] it was 7.7%; in assay [6] it was 9.6%.
